Shown are actives, neighbours in structure and some others; about 21% of the full set was active somewhere.
HCV inh – qHTS Assay for Inhibitors of Hepatitis C Virus (HCV); Huh7.5.1 HCVcc-Cre infection, luciferase reporter, 44 h; Potency, µM (series often up to 41.8 µM), for inactives: at the top dose activity change, negative = inhibition, actives largely listed as inhibitors; actives 3.4% (n = 340,000); AID 651820, 2012; further: potency means the concentration at half of the fitted maximal effect; on the % scale 0 is the no-effect control and ±100 the full control effect
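A cell-based infection assay in which seeded cells (1,000 per well) receive test compound after 4 h, are inoculated with HCVcc-Cre at approximately 0.5 moi, and are incubated 44 h before luminescence detection.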
Shiga inhibitor – A qHTS for Small Molecule Inhibitors of Shiga Toxin. Vero cells, Shiga toxin protein synthesis inhibition reporter. inhibition, % at 38.7 µM. actives 9.2% (n = 290,000). AID 2315, 2010; in the data active means inhibition mostly above about 28%, no sharp cut-off; inactive means mostly below about 43%; further: 0% is about no effect
Pf growth 96h – Primary qHTS for delayed death inhibitors of the malarial parasite plastid, 96 hour incubation; Potency, µM (doses to about 28.7 µM), without a hit: top-dose activity change, negative = inhibition, usual class: inhibitors; AID 504834, 2011; actives 6.9% (n = 320,000); P. falciparum luciferase reporter growth, 96 h; further: potency means the concentration at half of the fitted maximal effect; on the % scale 0 is the no-effect control and ±100 the full control effect
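Delayed-death screen, second-generation endpoint: infected erythrocytes, 2% hematocrit, 0.05% parasitemia final; 96 hours at 37 C, 5% CO2; luciferase detection reagent; luminescence decrease equals reduced growth.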
Cycloheximide cs – Cycloheximide Counterscreen for Small Molecule Inhibitors of Shiga Toxin. cell reporter, cycloheximide protein synthesis inhibition counterscreen. max response, %. AID 2314, 2010. actives 12% (n = 300,000); in the data active means max response mostly above about 13%, no sharp cut-off; inactive means mostly below about 14%; further: read at 38.3 µM for the half of the compounds with a filed dose; 0% is about no effect
HCMV inh – qHTS Assay for inhibitors of the human cytomegalovirus (HCMV) | HFF cells, HCMV-luciferase reporter, 72 h; stronger effect = lower value | activity change, negative = inhibition, % at 57.5 µM | actives 4.5% (n = 410,000) | AID 1259415, 2018; in the data active means activity change below about -60%; inconclusive means no clear call, values can overlap the other calls; inactive means above about -39%; further: on the % scale 0 is the no-effect control and ±100 the full control effect
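Two-dose cell screen: HFF monolayers treated with compounds and infected with luciferase-expressing HCMV at 1 PFU/cell, 72 h at 37C, then lysed for luciferase measurement.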
Pf growth 48h – Primary qHTS for delayed death inhibitors of the malarial parasite plastid, 48 hour incubation. P. falciparum luciferase growth in erythrocytes, 48 h. actives 5.9% (n = 310,000). Potency, µM (doses to about 28.7 µM), for inactives: at the highest dose activity change, negative = inhibition, usual class: inhibitors; further: potency means the concentration at half of the fitted maximal effect; on the % scale 0 is the no-effect control and ±100 the full control effect
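Parasite viability was followed by luminescence of a genomically integrated firefly luciferase. Cultures held 0.1% parasitemia at 2% hematocrit (final), incubated under 5% CO2 at 37 C.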
* marks the source's active call; other numbers are inactive results; i = inactive; ? = inconclusive; . = not tested or not shown; + = active, no number; [ ] = dose if it differs, or a comment. Unless noted, the call rests on the fitted dose curve; in most records, active means well fitted inhibition curve with a large enough effect; inconclusive means small, poorly fitted or top-dose-only effect, or another doubt; inactive means no such curve, though single readings can be large or run the other way.

SMILES	HCV inh	Shiga inhibitor	Pf growth 96h	Cycloheximide cs	HCMV inh	Pf growth 48h
Cc1cccc(OCC(=O)Nc2ccccc2N2CCCCC2)c1C	?	.	1.9µM*	.	-38	12µM*
CCC(C)c1ccc(NC(=S)NC(C)C2CCCO2)cc1 (configuration not stated)	-10%	38*	?	10*	1	68%
O=C(CNC(=O)c1ccco1)N/N=C/c1ccccc1[N+](=O)[O-]	25%	33	0.93µM*	11	-25	8%
CC(C)(C)NC(=S)NNC(=O)c1cccc(Br)c1	6%	74*	-7%	40*	0	169%
CCOc1ccc2[nH]c3c(=O)n(CCc4ccc(OC)cc4)cnc3c2c1	5%	23	27%	-3	7	-9%
Cc1ccc(-c2noc(CNC(=O)c3ccc4c(c3)OCO4)n2)cc1	18%	-5	-6%	-6	43	34%
C=CCOC(=O)C(C#N)c1nc2ccccc2nc1N1CCN(c2ccccc2OCC)CC1 (configuration not stated)	36%	-10	9.3µM*	-8	-21	9.3µM*
COc1cccc(CN(C)C(=O)CN2C(=O)NC(c3ccccc3)(c3ccccc3)C2=O)c1	-27%	.	10µM*	.	0	10µM*
CCN(CCn1cccn1)C(=O)c1cccc(OC2CCN(S(C)(=O)=O)CC2)c1	-15%	-4	10µM*	-1	5	88%
CC(=O)c1ccc(OCC(O)CN2CCN(c3ccc(F)cc3)CC2)cc1 (configuration not stated)	-4%	-6	-39%	-1	1	.
CN(C)Cc1cc(C(C)(C)C)c(O)c(C(C)(C)C)c1	4%	-1	1µM*	8	-17	29%
CC(=O)Nc1ccc(NC(=O)c2cc(-c3cc(C)c(C)cc3O)n[nH]2)cc1	?	43	?	2	-9	1µM*
C[C@@]12C(=O)N(c3cccc(F)c3)C(=O)N1[C@@H]1c3ccccc3OC[C@@H]1[C@H]2c1ccccc1	?	.	.	.	-101*	.
CC12CCC(C(=O)N3CCN(C(c4ccccc4)c4ccccc4)CC3)(OC1=O)C2(C)C (configuration not stated)	?	-2	1.7µM*	-2	-30	.
CCSc1ccccc1C(=O)N1CCN(c2nc3ccccc3s2)CC1	.	.	.	.	-67*	.
CCCc1nnc(NC(=O)Cc2coc3cc(C)cc(C)c23)s1	.	.	.	.	4	.
O=C(c1ccc(=O)oc1)N1CCN(C(c2ccccc2)c2ccccc2)CC1	?	11	46%	-6	14	?
O=[N+]([O-])c1ccccc1Nc1nc(-c2cccnc2)cs1	?	.	?	26*	57	?
COc1ccc(S(=O)(=O)NCc2nc3nc(C)cc(C)n3n2)cc1OC	13%	-8	5.2µM*	-2	-3	13%
CCC[C@H]1[C@@H](NS(=O)(=O)c2ccc(C(F)(F)F)cc2)CC[C@@]23CCCN2C(=O)CCC[C@@H]13	.	.	.	.	-13	.
CCc1ccc(OCC(=O)NC2CC(C)(C)NC(C)(C)C2)cc1	7%	-1	6.6µM*	-2	19	?
O=C(CS(=O)(=O)Cc1ccccc1)N1CCN(c2ccccc2F)CC1	10%	22	21%	14	4	6%
NC(=O)C1CCCN(C(=O)CCc2nnc(C3(c4ccc(Cl)cc4)CCC3)o2)C1 (configuration not stated)	40%	11	?	2	-30	?
O=C(NCCN1C(=O)S/C(=C\c2ccc(F)cc2)C1=O)c1cccc(S(=O)(=O)N2CCOCC2)c1	10µM*	+	?	69*	8	-6%
CNC(=S)NNC(=O)COc1cccc(C)c1C	-11%	-7	8.3µM*	-2	3	0%
SMILES	HCV inh	Shiga inhibitor	Pf growth 96h	Cycloheximide cs	HCMV inh	Pf growth 48h
Cc1cnc(C(=O)Nc2c(-c3ccccc3)[nH][nH]c2=O)cn1	.	.	.	.	-10	.
O=C(Nc1cccc(NC(=S)NC(=O)c2cccs2)c1)c1ccccc1	?	17	38%	-2	-13	28%
COc1ccc(C2C(Oc3ccccc3)C(=O)N2c2ccc(C)c(C)c2)cc1OC (configuration not stated)	11µM*	.	.	.	-4	.
CCCCOc1ccc(N(CC(=O)NCCOC)C(=O)CCC(=O)Nc2ccccn2)cc1	17%	-5	?	-2	5	5%
CCOC(=O)C1=C(O)/C(=C\c2cc(C)n(-c3ccc(F)cc3)c2C)N=C1C	-6%	11	53%	14	-1	?
COc1ccc(Cn2c(=N)c(C(=O)NC3CCCCC3)cc3c(=O)n4ccccc4nc32)cc1	?	38	1.9µM*	14	?	4.7µM*
O=C(COC(=O)CNC(=O)c1ccccc1F)NC1CC1	7%	.	.	.	1	.
O=C(Nc1ccccc1)N(Cc1cccs1)c1ccc(F)cc1	.	.	.	.	-3	.
CCOC(=O)c1ccccc1NC(=O)COC(=O)CCNS(=O)(=O)c1ccccc1	-27%	-5	6%	-3	4	-3%
CCCCCCCCN1C(=O)[C@H](CC(=O)N2CCCCC2)C[C@@]2(C(=O)OCC)CCCC=C12	.	.	.	.	-7	.
Cc1cc(NC(=O)CSc2nc3sc4c(c3c(=O)n2C)CCCC4)no1	-3%	-10	-20%	-3	5	8%
COc1cn(-c2ccccc2)nc1C(=O)NCc1ccc(C)cc1	-28%	32	8.3µM*	9	?	?
CCN1C(=O)/C(=C/c2cccs2)N(C)C1=S	5%	10	1.7µM*	0	-5	.
COc1ccc(/C=C2\SC(=S)N(CCCC(=O)N3CCCCC3CCO)C2=O)cc1 (configuration not stated)	-15%	1	8.3µM*	-2	-100*	?
O=C(O)c1ccc(CNCc2ccccc2Cl)s1	.	.	.	.	-13	.
CC1CCN(C(=O)CSc2nnc(-c3cccnc3)o2)CC1	22%	-7	?	-6	?	16%
Cc1cc(C(=O)COC(=O)c2cc(Cl)ccc2N)c(C)n1Cc1ccco1	?	119*	31%	91*	63	169%
Cc1cccc(N(C)S(=O)(=O)c2c(C)[nH]c(C)c2C(=O)N2CCCC2)c1	27%	-2	0%	-1	-38	2%
CC1CN(S(=O)(=O)c2cc(C(=O)N(CCc3ccccc3)Cc3ccccc3)ccc2Cl)CC(C)O1 (configuration not stated)	?	.	5.2µM*	.	-7	5.2µM*
Cc1ccc(C)c(N2CCN(C(=O)Cn3cnc4sc(C)c(S(=O)(=O)N5CCN(c6ncccn6)CC5)c4c3=O)CC2)c1	.	.	.	.	-10	.
CN1CCN(c2ccc(NC(=O)c3cccc(OCc4ccccc4)c3)cc2)CC1	25µM*	60*	.	23*	92	10µM*
CCOc1cc(CNc2ccc(O)cc2)ccc1OCc1ccc(Cl)cc1Cl	-4%	51*	?	26*	.	?
CCOC(=O)c1cc(S(=O)(=O)N2CCN(c3ccc(OC)cc3)CC2)[nH]n1	.	.	.	.	-112*	.

High-throughput results: PubChem, National Center for Advancing Translational Sciences (NCATS)
